Source: PubChem BioAssay (National Center for Advancing Translational Sciences (NCATS))
NPC1 promoter act: qHTS Assay for NPC1 Promoter Activators | Potency, µM (top dose mostly 9.22 µM), for the others: at the highest dose activation, usual class: activators | Huh7 NPC1 promoter luciferase reporter, 24 h | hit rate 2.4% among 320,000; further: % of control where 0% means no effect; nearly all actives have a fitted effect of over 60% in size
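NPC1 promoter–luciferase Huh7 cells; 24 h compound; luminescence.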
SMN2 splice up: qHTS Assay for Enhancers of SMN2 Splice Variant Expression | HEK293 SMN2-luciferase splicing reporter, luminescence, 30-36 h | Potency, µM (series often up to 46.1 µM), for the others: at the top dose activity change, positive = activation, most hits filed as activators | hit rate 2.8% among 210,000; further: % of control where 0% means no effect; nearly all actives have a fitted effect of over 55% in size
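HEK293 cells carry an SMN2 minigene-luciferase reporter in which exon 7 inclusion puts luciferase in frame. Cells were seeded at 2000 cells/well, attached for 10-12 hours, then exposed to compounds for 30-36 hours at 37C before ONE-Glo luminescence.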
ELG1 genotoxic: qHTS screen for small molecules that induce genotoxicity in human embryonic kidney (HEK293T) cells expressing luciferase-tagged ELG1. Potency, µM (doses to about 46 µM), without a hit: top-dose activity change, positive = activation, usual class: activators. AID 504466, 2011. hit rate 1.3% among 330,000. HEK293T ELG1-luciferase reporter, luminescence, 16 h; further: % of control where 0% means no effect; nearly all actives have a fitted effect of over 60% in size
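ELG1-luciferase HEK293T cells, 2,000/well; compound pinned in; 16 hr, 37 °C, 5% CO2; ONE-Glo, 30 min RT; luminescence on CCD imager.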
Luc counter: Counterscreen for Luciferase (Kinase-Glo TM) Inhibition | Potency, µM (highest dose often 38.3 µM), inactives show at the highest dose activity change, negative = inhibition, most hits filed as inhibitors | Luciferin 4-monooxygenase (Photuris pensylvanica), Q27757 | AID 1379, 2008 | Kinase-Glo luciferase, ATP luminescence, 8 min | hit rate 0.28% among 200,000; further: on the % scale 0 is the no-effect control and ±100 the full control effect; nearly all actives have a fitted effect of over 60% in size
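Kinase-Glo luciferase light output from ATP and luciferin was measured with 10 uM ATP, within the enzyme's linear range. Buffer: 50 mM imidazole pH 7.2, 50 mM KCl, 7 mM MgCl2, 0.01% Tween 20, 0.05% BSA; luminescence read after 8 min at ambient temperature.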
Rab9 promoter act: qHTS Assay for Rab9 Promoter Activators. Potency, µM (highest dose often 9.22 µM), inactives show at the highest dose activation, negative = inhibition, most hits filed as activators. hit rate 2.8% among 320,000. Huh7 Rab9 promoter-luciferase reporter, luminescence, 24 h; further: % of control where 0% means no effect; nearly all actives have a fitted effect of over 60% in size
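Huh7 reporter line, Rab9 promoter upstream of luciferase. Compound exposure 24 h at 37 °C in reduced-serum medium with 10% FBS. Read-out: luminescence.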
FLuc modulator: qHTS profiling assay for firefly luciferase inhibitor/activator using purifed enzyme and Km concentrations of substrates (counterscreen for miR-21 project). Luciferin 4-monooxygenase (Photinus pyralis), P08659. purified FLuc, Km substrates, luminescence inhibition. Potency, µM (highest dose often 57.5 µM), inactives show at the top dose activity change, negative = inhibition, most hits filed as inhibitors. hit rate 6.9% among 360,000. AID 588342, 2011;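 further: plate controls were vehicle for no effect and reference inhibitor for full effect; nearly all actives have a fitted effect of over 55% in size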
Target sequence (P08659 whole entry, looked up): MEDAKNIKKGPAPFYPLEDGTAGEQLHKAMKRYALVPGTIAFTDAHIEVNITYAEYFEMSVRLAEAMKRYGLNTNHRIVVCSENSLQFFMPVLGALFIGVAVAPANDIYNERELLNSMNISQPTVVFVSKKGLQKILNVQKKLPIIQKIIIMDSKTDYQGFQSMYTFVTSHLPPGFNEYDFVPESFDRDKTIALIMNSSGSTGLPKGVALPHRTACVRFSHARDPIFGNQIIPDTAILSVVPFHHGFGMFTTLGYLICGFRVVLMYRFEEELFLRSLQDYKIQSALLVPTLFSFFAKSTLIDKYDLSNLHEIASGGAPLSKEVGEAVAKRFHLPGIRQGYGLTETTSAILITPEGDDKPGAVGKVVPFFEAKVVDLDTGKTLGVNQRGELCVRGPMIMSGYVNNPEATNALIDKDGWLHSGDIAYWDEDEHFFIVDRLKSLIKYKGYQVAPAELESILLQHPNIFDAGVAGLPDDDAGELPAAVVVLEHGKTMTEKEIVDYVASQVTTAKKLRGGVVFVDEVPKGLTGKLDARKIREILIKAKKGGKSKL
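Purified P. pyralis luciferase, 10 nM final, with Km-level 10 uM D-luciferin and 10 uM ATP in 50 mM Tris acetate pH 7.5, 10 mM Mg acetate, 0.01% Tween-20, 0.05% BSA; 6-point qHTS titration about 60 µM downward; luminescence read.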
Active calls of the source: *; ? = inconclusive; nt = no result given; [ ] = dose if it differs, or a comment. This is a sample that favours compounds with a hit; in the whole collection about 7.5% have one here. The call rests on the fitted dose curve; in most records, active means well fitted curve in the direction sought with a large enough effect; inconclusive means small, poorly fitted or top-dose-only effect, or another doubt; inactive means no such curve, though single readings can be large; an effect the other way counts as inactive or inconclusive. Potency means the concentration at half of the fitted maximal effect.

SMILES	NPC1 promoter act	SMN2 splice up	ELG1 genotoxic	Luc counter	Rab9 promoter act	FLuc modulator
Cc1ccc(NC(=O)CSc2ccc(-c3ccccn3)nn2)cc1	0%	-39%	?	0%	2%	-15%
Cc1ccc(/C=C/C(=O)NC2=NCCS2)cc1	?	0.5µM*	2.9µM*	-3%	0.5µM*	1.3µM*
COc1ccc(NC(=O)/C(C#N)=C/c2ccc(-c3ccccc3C(=O)O)o2)cc1	23%	nt	7%	nt	17%	6.7µM*
Cc1nc(NC(=O)/C=C/c2ccc(Cl)cc2Cl)sc1C(=O)N(C)C	-3%	15%	6%	3%	-4%	?
COc1ccc(C(=O)Nc2ccc(N3CCOCC3)cc2)cc1OC	23%	9%	16%	?	10%	24µM*
OCC1(C2=NOC(O)(C(F)(F)F)C2)CCCCC1 (stereo unspecified)	2%	8%	0%	-2%	10%	0%
CCNc1nc(NCC)nc(N/N=C/c2ccc(Br)cc2)n1	-15%	-21%	-10%	-4%	-3%	-13%
CC(C)c1ccc(S(=O)(=O)NCc2nc3cccnc3n2Cc2ccc(F)cc2)cc1	nt	nt	nt	nt	nt	0%
Cc1cc(NC(=O)CCN2C(=O)/C(=C/c3ccccc3Cl)SC2=S)no1	-2%	-7%	8%	1%	-2%	4%
CCCCCC1CCC(c2ccc(/C(N)=N/O)cc2)CC1 (stereo unspecified)	-3%	nt	-5%	nt	-1%	1%
COc1ccc(-c2coc3cc(O)cc(O)c3c2=O)cc1OC	22%	nt	?	nt	24%	?
CCC(C(=O)O)n1nnc(-c2ccc(-c3ccc(OC)cc3)cc2)n1 (stereo unspecified)	26%	?	?	-1%	22%	9.5µM*
CCn1ccc(C(=O)Oc2ccc(Cl)cc2)n1	3%	-11%	2%	-3%	-4%	7.6µM*
CCOc1ccc(NC(=O)CSc2nnc(CC)c(CC)n2)cc1	nt	nt	nt	nt	nt	-9%
Nc1c(-c2cccc([N+](=O)[O-])c2)nc2ccccn12	?	?	?	?	3.2µM*	17µM*
COc1ccc(NC(=O)COc2cccc3c2OC(C)(C)C3)cc1OC	-3%	nt	-4%	nt	-13%	4%
Cc1c(CC(=O)NCc2ccc(F)cc2)c(=O)oc2cc(O)c(Cl)cc12	nt	5%	nt	nt	nt	-4%
CCOc1ccc(C(=O)Cc2cc3cccc(OC)c3oc2=O)cc1	1%	nt	3%	nt	1%[1.84 µM]	?
C=CC[C@H](CC(=O)NCCO)C(=O)N[C@@H](COC(=O)[C@H](CC=C)CC(=O)OC(C)(C)C)Cc1ccccc1	nt	nt	1%	nt	nt	nt
CCOc1ccc(NC(=S)NC(=O)/C=C/c2ccc(C)cc2)c([N+](=O)[O-])c1	9%	nt	?	-2%	6%	?
O=C(/C=C/c1ccccc1)NCCc1ccccc1	-4%	nt	21µM*	nt	29%	19µM*
Cc1ccc(C(=O)NCCc2ccc(Cl)cc2)cc1-n1c(C)nc2cccnc21	nt	nt	nt	nt	nt	4%
O=C(Nc1ccc(NC(=O)c2ccc(Cl)cc2Cl)cc1)c1cccs1	-3%	nt	15%	nt	5%	-2%
O=C(c1cc(-c2cccc(O)c2)on1)N1CCCC1	?	nt	7.3µM*	nt	?	6µM*
O=C(NC1CCCC1)c1cc(-c2ccc(Cl)cc2Cl)on1	1µM*	nt	1.3µM*	nt	3.5µM*	0.85µM*
SMILES	NPC1 promoter act	SMN2 splice up	ELG1 genotoxic	Luc counter	Rab9 promoter act	FLuc modulator
COC(=O)CC1C(=O)NCCN1C(=O)CSc1nnc(Nc2ccc(C)cc2)s1 (stereo unspecified)	0%	5%	7%	-4%	2%	17µM*
Cc1ccc(/C=C2\Oc3cc(OC(=O)N4CCOCC4)ccc3C2=O)cc1	8%	-17%	-2%	-2%	14%	2.1µM*
COc1ccc(C(=O)Nc2nc3cc(OC)c(OC)cc3c(=O)[nH]2)cc1	-2%	-30%	1%	-1%	-2%	1%
COC(=O)c1ccc(C(=O)Nc2nc3cc(N)c(C)cc3s2)cc1	2%	nt	2%	nt	-4%	-11%
CCCCn1c(N)c(N(CCOC)C(=O)CSc2nnc(-c3ccncc3)n2CCC)c(=O)[nH]c1=O	-3%	nt	-2%	nt	2%	4%
CC1C(O)=C(c2nc3ccccc3[nH]2)C(=N)N1c1ccccc1 (stereo unspecified)	26%	26%	?	0%	21%	17µM*
COc1cc2c(=O)c(C(=O)c3ccc(C)c(C)c3)cn(Cc3ccccc3F)c2cc1OC	nt	-1%	nt	nt	nt	-14%
Cc1nn(-c2ccc(F)cc2)c(Cl)c1/C=N/NC(=O)c1ccc(O)cc1	2%	9%	-3%	0%	0%	19µM*
Cc1cc(C)cc(N2C(=O)CCN(Cc3ccccc3)C2=O)c1	-1%	nt	0%	nt	-5%	0%
Cc1ccc(-c2csc(N=C(N)N)n2)cc1	?	nt	14%	nt	?	15µM*
Cc1cccc([C@@H]2CN(C)CCc3c2cc(O)c(O)c3Cl)c1	nt	nt	nt	-2%	nt	nt
Cc1ccc(O)c(-c2cc(C(=O)Nc3cccnc3)[nH]n2)c1	2.8µM*	nt	?	nt	2.2µM*	5.4µM*
Cc1cc(NCCCn2ccnc2)n2ncc(-c3ccc(Cl)cc3)c2n1	0.45µM*	4%	?	-1%	0.56µM*	0.95µM*
CCc1cccc(C)c1NC(=O)Nc1c(Br)cnn1C	-4%	nt	-1%	nt	-8%	0%
COc1cc(C(=O)Nc2ccc3nc(N4CCN(C)CC4)cc(C)c3c2)cc(OC)c1OC	5%	nt	11%	nt	-1%	24µM*
Oc1[nH]c2ccccc2c1N=Nc1nc2ccccc2s1	3.5µM*	2.5µM*	0.46µM*	-11%	1.1µM*	1.3µM*
Cc1c(C(=O)Nc2cccc(F)c2)oc2c1-c1nn(Cc3c(F)cccc3Cl)cc1CC2	nt	nt	nt	nt	nt	4%
O=C(CSCc1ccccc1)Nc1ccc(F)c(F)c1	24%	?	?	-1%	?	17µM*
COc1ccc(-c2cn3cccc(C)c3n2)cc1F	?	5.6µM*	4.6µM*	?	2.5µM*	6µM*
CCOC(=O)c1ccc(OCC2c3cc(OC)c(OC)cc3CCN2C(=O)c2ccc(S(=O)(=O)N3CCCC3)cc2)cc1 (stereo unspecified)	nt	nt	nt	nt	nt	-1%
O=C(COC(=O)c1c2c(nc3ccccc13)CCCC2)c1cccs1	11%	-6%	-8%	1%	2%	11µM*
CCCC(C(=O)Nc1cccc(S(=O)(=O)N2CCCC2)c1)c1ccccc1 (stereo unspecified)	0%	nt	-1%	nt	-5%	0%
Cc1cc(C)cc(OC(=O)c2cc(-c3ccc4c(c3)OCCO4)on2)c1	nt	nt	nt	nt	nt	-29%
